Inconclusive results are not listed. Entries that show only a call come without a potency. The source made the active and inactive calls. Unless noted, the call rests on the fitted dose curve; in most records, active means well fitted curve in the direction sought with a large enough effect; inconclusive means small, poorly fitted or top-dose-only effect, or another doubt; inactive means no such curve, though single readings can be large; an effect the other way counts as inactive or inconclusive.
Experiments:
[1] = P-glycoprotein substrates identified in KB-3-1 adenocarcinoma cell line, qHTS therapeutic library screen (AID 1346986); further: nearly all actives have a fitted effect of over 60% in size
In short: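 Cells seeded 500/well in DMEM/10% FCS; compounds pinned in dose-response; 72 h incubation; CellTiter-Glo added, 5 min, luminescence. KB-8-5-11 run ±tariquidar to test reversal of P-gp resistance.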

[2] = P-glycoprotein substrates identified in KB-8-5-11 adenocarcinoma cell line, qHTS therapeutic library screen (AID 1346987); further: nearly all actives have a fitted effect of over 65% in size
In short: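 Steps: plate 500 KB-8-5-11 cells/well in DMEM + 10% FCS (colchicine removed); pin compounds in dose-response; incubate 72 h, 37 degree C, 5% CO2; add CellTiter-Glo, 5 min; read luminescence.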

[3] = NS1 protein of Zika virus - qHTS assay to identify small molecule inhibitors in human HEK 293 cells (AID 1347053); further: series mostly up to about 46 µM; nearly all actives have a fitted effect of over 55% in size
In short: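 Inhibition of NS1 expression was scored in HEK 293 cells given compound 1 h ahead of MR766 virus (MOI = 0.5). Following 24 h at 37 C, two anti-NS1 antibodies generated a TR-FRET signal, scaled between uninfected and infected controls.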

[4] = qHTS for Inhibitors of the Functional Ribonucleoprotein Complex (vRNP) of Lassa (LASV) Arenavirus: LASV Primary Screen - GLuc reporter signal (AID 1347082; calls by dose curve; tested in HEK293 reporter line; further: series mostly up to about 57 µM; nearly all actives have a fitted effect of over 60% in size)
[5] = qHTS for Inhibitors of the Functional Ribonucleoprotein Complex (vRNP) of Lassa (LASV) Arenavirus: Viability assay - alamar blue signal for LASV Primary Screen (AID 1347083; calls by dose curve; tested in HEK293 reporter line; further: series mostly up to about 57 µM; nearly all actives have a fitted effect of over 80% in size)
[6] = qHTS for Inhibitors of the Functional Ribonucleoprotein Complex (vRNP) of Lymphocytic Choriomeningitis Arenaviruses (LCMV): Viability assay - alamar blue signal for LCMV Primary Screen (AID 1347085; calls by dose curve; tested in HEK293 reporter line; further: series mostly up to about 57 µM; nearly all actives have a fitted effect of over 80% in size)
[7] = target: Nucleoprotein (Lymphocytic choriomeningitis virus (strain Armstrong)) (UniProt P09992); test: qHTS for Inhibitors of the Functional Ribonucleoprotein Complex (vRNP) of Lymphocytic Choriomeningitis Arenaviruses (LCMV): LCMV Primary Screen - GLuc reporter signal (AID 1347086; calls by dose curve; further: series mostly up to about 57 µM; nearly all actives have a fitted effect of over 70% in size)
Sequence of Nucleoprotein (Lymphocytic choriomeningitis virus (strain Armstrong)) (P09992 whole entry, looked up): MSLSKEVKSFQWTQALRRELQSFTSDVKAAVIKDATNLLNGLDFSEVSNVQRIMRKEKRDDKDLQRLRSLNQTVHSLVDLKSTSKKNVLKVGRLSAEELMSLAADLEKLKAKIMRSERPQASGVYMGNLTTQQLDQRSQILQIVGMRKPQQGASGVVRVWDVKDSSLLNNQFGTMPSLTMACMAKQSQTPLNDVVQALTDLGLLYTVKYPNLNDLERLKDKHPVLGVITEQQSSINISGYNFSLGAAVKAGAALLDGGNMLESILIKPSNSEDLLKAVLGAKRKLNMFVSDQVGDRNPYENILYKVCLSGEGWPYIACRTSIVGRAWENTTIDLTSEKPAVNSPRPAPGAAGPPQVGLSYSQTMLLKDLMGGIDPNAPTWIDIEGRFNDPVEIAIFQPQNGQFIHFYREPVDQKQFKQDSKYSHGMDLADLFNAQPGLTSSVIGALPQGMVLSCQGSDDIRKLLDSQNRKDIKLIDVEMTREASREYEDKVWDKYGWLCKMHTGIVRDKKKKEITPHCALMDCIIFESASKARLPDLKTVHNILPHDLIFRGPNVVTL

[8] = qHTS of pediatric cancer cell lines to identify multiple opportunities for drug repurposing: Primary screen for TC32 cells (AID 1347089); further: nearly all actives have a fitted effect of over 60% in size
In short: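 In the primary qHTS, MIPE compounds were tested at 11 concentrations (0.78 nM to 46 µM) and NPC compounds at 8 (0.59 nM to 46 µM) on TC32 cells for 48 h. CellTiter-Glo luminescence gave viability.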

[9] = qHTS of pediatric cancer cell lines to identify multiple opportunities for drug repurposing: Primary screen for SJ-GBM2 cells (AID 1347091); further: potency means the concentration at half of the fitted maximal effect
In short: (§1)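 Cell viability, CellTiter-Glo luminescence; 500-1,000 cells/well, 8- or 11-point titration, 48 h compound exposure at 37 degrees C, 5% CO2. Controls: DMSO neutral, bortezomib 2.3 µM final as positive.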

[10] = qHTS of pediatric cancer cell lines to identify multiple opportunities for drug repurposing: Primary screen for A673 cells (AID 1347092); further: nearly all actives have a fitted effect of over 45% in size; further: potency means the concentration at half of the fitted maximal effect
In short: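 48 h compound exposure, A673, 500-1,000 cells/well, 37 degrees C/5% CO2. MIPE: 11-point, 0.78 nM-46 µM; NPC: 8-point, 0.59 nM-46 µM (final). Readout CellTiter-Glo luminescence after 15 min RT.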

[11] = qHTS of pediatric cancer cell lines to identify multiple opportunities for drug repurposing: Primary screen for DAOY cells (AID 1347090); further: series mostly up to about 46 µM; nearly all actives have a fitted effect of over 55% in size
In short: as §1

Row | Compound | Potency [1] | Potency [2] | Potency [3] | Potency [4] | Potency [5] | Potency [6] | Potency [7] | Potency [8] | Potency [9] | Potency [10] | Potency [11]
1 | CCc1c(C(=O)C(N)=O)c2c(OCC(=O)O)cccc2n1Cc1ccccc1 | inactive | inactive | inactive | inactive | inactive | inactive | inactive | inactive | inactive | – | –
2 | CN1CCN(c2ccc([N+](=O)[O-])c3no[n+]([O-])c23)CC1 | inactive | inactive | inactive | inactive | inactive | inactive | inactive | inactive | 23.5 µM (active) | 23.5 µM (active) | –
3 | CCCCC(CC)COC(=O)c1ccccc1C(=O)OCC(CC)CCCC (centres undefined) | – | inactive | inactive | inactive | inactive | inactive | inactive | inactive | inactive | inactive | inactive
4 | CN[C@@H](C)[C@H](O)c1ccccc1 | – | inactive | inactive | inactive | inactive | inactive | inactive | inactive | inactive | inactive | inactive
5 | C=C1C[C@H]2[C@H]3CCC(=O)[C@@]3(C)CC[C@@H]2[C@@]2(C)C=CC(=O)C=C12 | – | inactive | inactive | inactive | inactive | inactive | inactive | inactive | inactive | – | inactive
6 | CN(C)NC(=O)CCC(=O)O | – | inactive | inactive | inactive | inactive | inactive | inactive | inactive | inactive | inactive | inactive
7 | CCCCOC(=O)c1ccccc1C(=O)OCc1ccccc1 | – | inactive | inactive | inactive | inactive | inactive | inactive | inactive | inactive | inactive | inactive
8 | CCC1(CCC(C)C)C(=O)NC(=O)NC1=O | – | inactive | inactive | inactive | inactive | inactive | inactive | inactive | inactive | inactive | inactive
9 | O=C1C(I)=CC(=C(c2cc(I)c(O)c(I)c2)c2ccccc2C(=O)O)C=C1I | – | inactive | inactive | inactive | inactive | inactive | inactive | inactive | inactive | – | inactive
10 | O=C(O)CNC(=O)c1c(O)c2ccccc2n(Cc2ccccc2)c1=O | – | inactive | inactive | inactive | inactive | inactive | inactive | inactive | inactive | – | inactive
11 | CC[N+]1(CCOC(=O)C(O)(c2ccccc2)c2ccccc2)CCCCC1 | – | inactive | inactive | inactive | inactive | inactive | inactive | inactive | inactive | inactive | inactive
12 | O=C(O)c1cc(Oc2ccc(C(F)(F)F)cc2Cl)ccc1[N+](=O)[O-] | – | inactive | inactive | inactive | inactive | inactive | inactive | inactive | inactive | inactive | inactive
13 | CS(=O)(=O)c1ccc(C(=O)C2C(=O)CCCC2=O)c([N+](=O)[O-])c1 | – | inactive | inactive | inactive | inactive | inactive | inactive | inactive | inactive | inactive | inactive
14 | CC(C)(C)NC[C@H](O)c1ccc(O)cc1Cl | – | inactive | inactive | inactive | inactive | inactive | inactive | inactive | inactive | inactive | inactive
15 | O=C(O)COc1nc(Cl)c(Cl)cc1Cl | – | inactive | inactive | inactive | inactive | inactive | inactive | inactive | inactive | inactive | inactive
16 | Cc1ccc(Cl)c(O)c1 | – | inactive | inactive | inactive | inactive | inactive | inactive | inactive | inactive | inactive | inactive
17 | NC1=NC(=O)N2CC12 (centres undefined) | – | inactive | inactive | inactive | inactive | inactive | inactive | inactive | inactive | – | inactive
18 | OCCCBr | – | inactive | inactive | inactive | inactive | inactive | inactive | inactive | inactive | inactive | inactive
19 | O=S(=O)(O)C(F)(F)C(F)(F)C(F)(F)C(F)(F)C(F)(F)C(F)(F)C(F)(F)C(F)(F)F | – | inactive | inactive | inactive | inactive | inactive | inactive | inactive | inactive | inactive | inactive
20 | C1=C2CCCN[C@H]2[C@@H]2C[C@H]1[C@@H]1CCCCN1C2 | – | inactive | inactive | inactive | inactive | inactive | inactive | inactive | inactive | – | inactive
21 | O=C(O)COc1ccccc1 | – | inactive | inactive | inactive | inactive | inactive | inactive | inactive | inactive | inactive | inactive
